The source of these data is the OligoGym collection.
Further: reference of the scale not given here.

For the first experiment, the target named is HIST1H4B. The experiment can be described thus: pooled miR-30 sensor sort-seq; sequence = guide strand. Conditions: shRNA.
ATCCATGGCAGTGACAGTCTTG yielded a sensor-assay potency score (higher = more potent) of -0.826. With AACACCTTGAGAACGCCACGAG, the sensor-assay potency score (higher = more potent) is -0.445.

Consider TTGGATGTTATCCCGCAGCACT, for which the sensor-assay potency score (higher = more potent) was -1.27.

For the sequence TCTCCTCATAAATCAAACCGGA, the sensor-assay potency score (higher = more potent) was -1.02. Same read-out and setting: for TACCCAAACCTTTACCGCCTTT the value was -0.866; for TCCTTGACGCTTGAGCGCGTAA, -1.7. As for AATCAAACCGGAAATTCGCTTA, the sensor-assay potency score (higher = more potent) amounted to 0.0174. The same measure, in the same setting: for TATCCCGCAGCACTTTTCGGTG the value was -1.57; for TTATCCCGCAGCACTTTTCGGT, -0.874; for TGACAGTCTTGCGCTTGGCGTG, -1.49.

For the sequence TTTGGTGATGCCTTGGATGTTA, the sensor-assay potency score (higher = more potent) was 0.361.

The sequence TAAACCACATCCATGGCAGTGA returned a sensor-assay potency score (higher = more potent) of 0.196.

The next experiment has as its target HIST1H4G. The experiment is described as above. Conditions: shRNA.
TTTGAGCACGTAGACCACGGCC: the sensor-assay potency score (higher = more potent) was -0.756. Same read-out and setting: for TATCGCTCAGTACCTTGCGATG the value was -1.74; for TACCAGATCACATTTTCCAGGA, -0.129. TTGAGCACGTAGACCACGGCCA showed a sensor-assay potency score (higher = more potent) of -0.24. With ATTATCGCTCAGTACCTTGCGA, the sensor-assay potency score (higher = more potent) was -0.081.

With ATATTATCGCTCAGTACCTTGC, the sensor-assay potency score (higher = more potent) is -0.774.

AGGAACACCTTGAACACCCGGC yielded a sensor-assay potency score (higher = more potent) of -0.945. In turn, TTATCGCTCAGTACCTTGCGAT came in with a sensor-assay potency score (higher = more potent) of -0.526.

Take ACATTTTCCAGGAACACCTTGA: the sensor-assay potency score (higher = more potent) was -0.0469. For the sequence ACACCTTGAACACCCGGCGGGT, the sensor-assay potency score (higher = more potent) was -1.05. Still for that read-out and setting: then AATATTATCGCTCAGTACCTTG, with -1.22; and AACACCTTGAACACCCGGCGGG, with -0.571.

The next experiment has as its target HIST2H2AB. The description is as above. The following applies: shRNA.
GTAACTTGTTGAGCTCTTCGTC came in with a sensor-assay potency score (higher = more potent) of -0.977. In the case of TCTTCGTCATTCCTCACGGCTA, the sensor-assay potency score (higher = more potent) was -1.31. As for TGGATATTGGGCAAGACGCCGC, the sensor-assay potency score (higher = more potent) is -1.14. On the same count and under the same terms, for TTGTGACTCTCCGTTTTCTTGG the value was -0.765; for TGACTCTCCGTTTTCTTGGGCA, 0.0701. Same read-out and setting: then TTGAGCTCTTCGTCATTCCTCA, with 0.203; and AACTTGTTGAGCTCTTCGTCAT, with -0.274. Same read-out and setting: for ACTTGTTGAGCTCTTCGTCATT the value was -1.57. As to TTGGGCAACAGGACAGCCTGGA, the sensor-assay potency score (higher = more potent) came to 0.319. The same measure, in the same setting: then TAACTTGTTGAGCTCTTCGTCA, with -0.534.

Consider TTTTCTTGGGCAACAGGACAGC, for which the sensor-assay potency score (higher = more potent) was -1.07. For TTCGTCATTCCTCACGGCTAGT, the sensor-assay potency score (higher = more potent) was -0.686.
